The values that follow come from the OligoGym collection.
Also: reference of the scale not given here.

The first experiment has as its target TM4SF4. Description: pooled miR-30 sensor sort-seq; sequence = guide strand. To be noted: shRNA.
Consider AAGATCATCAAGACACCGCTTC, for which the sensor-assay potency score (higher = more potent) is 0.685.

Turning to AACATCGCAAATCGCTTCCCAC, the sensor-assay potency score (higher = more potent) was -1.03.

As to TTTTCTAAGCTTTATCAGCTAG, the sensor-assay potency score (higher = more potent) is -0.744.

Turning to TTGACCACCTGGATGGCGCAGA, the sensor-assay potency score (higher = more potent) is -0.376.

Consider TTGTCATCTATCACTTTTCCTC, for which the sensor-assay potency score (higher = more potent) was -0.799.

On to TTTGAAAATAACAAAATTCTAA, for which the sensor-assay potency score (higher = more potent) is -0.879.

ATTGAGATAATCCCCGTCGTGG: the sensor-assay potency score (higher = more potent) is -0.0711.

As to TCGTGGAGGTGAACATCGCAAA, the sensor-assay potency score (higher = more potent) was -1.55.

Sequence TTGTTGATTGAAATGGCTGAGA registered a sensor-assay potency score (higher = more potent) of -0.818.

TAAACGAGTATCCAGCTCCCAA came in with a sensor-assay potency score (higher = more potent) of -1.07.

The target of the next experiment is TM7SF2. Described as above. To be noted: shRNA.
In turn, TACTTCTGCAGGCACTGCCGCT showed a sensor-assay potency score (higher = more potent) of -1.41.

As for AGATGTAGTAACCAGTAGCATT, the sensor-assay potency score (higher = more potent) is -2.06.

Sequence TTGATGAGGCAGATGACAGAGG displayed a sensor-assay potency score (higher = more potent) of -0.497.

In turn, TTGTCCTTCAATTCCTGCCCCT returned a sensor-assay potency score (higher = more potent) of -0.137.

As to TTCATGTAGAGAAAGAGGCTGA, the sensor-assay potency score (higher = more potent) worked out at 0.647.

In turn, TTTCGGAAAGTGTTTTTCTGGG came in with a sensor-assay potency score (higher = more potent) of -0.966.

With TCATGTGTGATATCCATGGTGG, the sensor-assay potency score (higher = more potent) is -0.309.

TATTTGAAGTCGAAGAAACAGA yielded a sensor-assay potency score (higher = more potent) of -0.986.

The sequence TTTGAAGTCGAAGAAACAGATA had a sensor-assay potency score (higher = more potent) of -1.28.

For TTGAGTCCCAAGTGTGTCGAGG, the sensor-assay potency score (higher = more potent) is -0.705.

In turn, TAGAGATGGTCTCAAGCCCAGC showed a sensor-assay potency score (higher = more potent) of -1.47.

For a further experiment, the target named is TMCC3. Described as above. The settings on record: shRNA.
As for TACCTTTAGAATTTTTTGCTTC, the sensor-assay potency score (higher = more potent) was -0.127.

The sequence TTCTCTCTTAAACTGCACCTTC registered a sensor-assay potency score (higher = more potent) of 0.0499.

For the sequence TTGCTTGATACGTCCCGCCTGC, the sensor-assay potency score (higher = more potent) is -0.167.

TTGAAAACGAACACAGGTGGAG returned a sensor-assay potency score (higher = more potent) of 0.022.

Regarding TAATGTTAAAGTCACAGTCTGA, the sensor-assay potency score (higher = more potent) is -0.348.

As for TTAAAGTGTAACAAAACCCCTC, the sensor-assay potency score (higher = more potent) is -0.0862.

As for TTGGGTATCCTTGATCTCCCTC, the sensor-assay potency score (higher = more potent) stood at 0.381.

TTGTTCACGATGGTAGCGCTGC had a sensor-assay potency score (higher = more potent) of -0.609.

Regarding TTATTGAAAACGAACACAGGTG, the sensor-assay potency score (higher = more potent) was -0.162.

Sequence TATTTTATTCTTGCTAGTCTTT showed a sensor-assay potency score (higher = more potent) of -0.521.

Consider TTGCACTTAATTTGAATCCAGG, for which the sensor-assay potency score (higher = more potent) was -0.313.

TTTGACCTTGTGGAAGTCCAGG: the sensor-assay potency score (higher = more potent) was -0.907.

The target of another experiment is TMCO6. The experiment is described as above. The settings on record: shRNA.
With TTTGTAGCATGTGCTGAGGGAG, the sensor-assay potency score (higher = more potent) is -0.612.

The sequence TACTGGACAAACAAGCTTGATG registered a sensor-assay potency score (higher = more potent) of -0.998.

TGCAACATTGCACAGAACTGTG returned a sensor-assay potency score (higher = more potent) of -0.739.

TTGCAACATTTGTAGCATGTGC: the sensor-assay potency score (higher = more potent) is -0.588.

Sequence TTCCTCAGCCTGTAGAAGCTGG gave a sensor-assay potency score (higher = more potent) of -0.621.

As to AACATTTGTAGCATGTGCTGAG, the sensor-assay potency score (higher = more potent) was 0.662.

In the case of TTTTCTGCAACATTGCACAGAA, the sensor-assay potency score (higher = more potent) came to 0.104.
